Results: PubChem BioAssay AID1159580 (chemical genetic matrix, 2015)
The whole screen tested about 5,500 compounds, of which about 2,000 (36%) were called active. Roughly 18% stayed inconclusive and do not appear here. The list shows a part of the results. A number with no mark means an inactive call. Cut-off read from the data, not from the text of the source: active = normalized growth mostly below about 0.91 (no sharp cut-off); inconclusive = no clear call, values can overlap the other calls; inactive = mostly above about 0.92.

Assay: chemical genetic growth profiling, strain panel (AID 1159580);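 note: tested at 20 µM; growth read once vehicle control cultures reached saturation at 30 °C; 1 = growth at the plate median or of vehicle wells; lower values mean less growth of the strain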
Conditions: growth OD

CN(C)CC/C=C1\c2ccccc2Sc2ccc(Cl)cc21
normalized growth (S. cerevisiae deletion strains, locus YJR043C, strain POL32, active compounds read low): 1.03
normalized growth (S. cerevisiae deletion strains, locus YJR066W, strain TOR1, active compounds read low): 0.815 (active)
normalized growth (S. cerevisiae deletion strains, locus YJR075W, strain HOC1, active compounds read low): 0.884
normalized growth (S. cerevisiae deletion strains, locus YKL009W, strain mrt4, active compounds read low): 0.989
normalized growth (S. cerevisiae deletion strains, locus YKL068W, active compounds read low): 1.01
normalized growth (S. cerevisiae deletion strains, locus YKL085W, strain MDH1 (second series), active compounds read low): 1.03
normalized growth (S. cerevisiae deletion strains, locus YKL085W, strain MDH1, active compounds read low): 1.03
normalized growth (S. cerevisiae deletion strains, locus YKL160W, strain elf1, active compounds read low): 0.867 (active)
normalized growth (S. cerevisiae deletion strains, locus YKL190W, strain CNB1, active compounds read low): 0.982
normalized growth (S. cerevisiae deletion strains, locus YKR026C, strain gcn3, active compounds read low): 0.992
normalized growth (S. cerevisiae deletion strains, locus YKR091W, strain srl3, active compounds read low): 0.987
normalized growth (S. cerevisiae deletion strains, locus YLL001W, strain dnm1, active compounds read low): 0.904
normalized growth (S. cerevisiae deletion strains, locus YLL026W, active compounds read low): 0.981
normalized growth (S. cerevisiae deletion strains, locus YLL041C, strain sdh2, active compounds read low): 0.993
normalized growth (S. cerevisiae deletion strains, locus YLR027C, strain aat2, active compounds read low): 0.881 (active)
normalized growth (S. cerevisiae deletion strains, locus YLR039C, strain RIC1, active compounds read low): 1.5 [resistant] (active)
normalized growth (S. cerevisiae deletion strains, locus YLR058C, strain SHM2, active compounds read low): 0.933
normalized growth (S. cerevisiae deletion strains, locus YLR102C, strain apc9, active compounds read low): 1.02
normalized growth (S. cerevisiae deletion strains, locus YLR113W, strain HOG1, active compounds read low): 0.915
normalized growth (S. cerevisiae deletion strains, locus YLR221C, strain rsa3, active compounds read low): 0.947
normalized growth (S. cerevisiae deletion strains, locus YLR258W, strain gsy2, active compounds read low): 0.894 (active)
normalized growth (S. cerevisiae deletion strains, locus YLR262C, strain YPT6 (second series), active compounds read low): 1.1
normalized growth (S. cerevisiae deletion strains, locus YLR262C, strain YPT6, active compounds read low): 1.62 [resistant] (active)
normalized growth (S. cerevisiae deletion strains, locus YLR268W, strain sec22, active compounds read low): 1.01
normalized growth (S. cerevisiae deletion strains, locus YLR320W, strain mms22, active compounds read low): 0.951
normalized growth (S. cerevisiae deletion strains, locus YLR330W, strain CHS5, active compounds read low): 0.999
normalized growth (S. cerevisiae deletion strains, locus YLR342W, strain FKS1 (second series), active compounds read low): 0.667 (active)
normalized growth (S. cerevisiae deletion strains, locus YLR342W, strain FKS1, active compounds read low): 0.724 (active)
normalized growth (S. cerevisiae deletion strains, locus YLR357W, strain rsc2, active compounds read low): 0.935
normalized growth (S. cerevisiae deletion strains, locus YLR370C, strain arc18, active compounds read low): 0.749 (active)
normalized growth (S. cerevisiae deletion strains, locus YLR371W, strain rom2, active compounds read low): 1.01
normalized growth (S. cerevisiae deletion strains, locus YLR384C, strain iki3, active compounds read low): 0.987
normalized growth (S. cerevisiae deletion strains, locus YLR418C, strain cdc73, active compounds read low): 0.661 (active)
normalized growth (S. cerevisiae deletion strains, locus YML016C, strain PPZ1, active compounds read low): 0.994
normalized growth (S. cerevisiae deletion strains, locus YML032C, strain rad52, active compounds read low): 0.947
normalized growth (S. cerevisiae deletion strains, locus YML120C, strain ndi1, active compounds read low): 0.998
normalized growth (S. cerevisiae deletion strains, locus YML124C, strain tub3, active compounds read low): 1.02
normalized growth (S. cerevisiae deletion strains, locus YMR058W, strain fet3, active compounds read low): 0.775 (active)
normalized growth (S. cerevisiae deletion strains, locus YMR078C, strain ctf18, active compounds read low): 1.02
normalized growth (S. cerevisiae deletion strains, locus YMR125W, strain sto1, active compounds read low): 0.923
normalized growth (S. cerevisiae deletion strains, locus YMR129W, active compounds read low): 1
normalized growth (S. cerevisiae deletion strains, locus YMR205C, strain PFK2, active compounds read low): 0.921
normalized growth (S. cerevisiae deletion strains, locus YMR223W, strain ubp8, active compounds read low): 0.935
normalized growth (S. cerevisiae deletion strains, locus YMR231W, strain pep5, active compounds read low): 0.0779 (active)
normalized growth (S. cerevisiae deletion strains, locus YMR307W, strain GAS1, active compounds read low): 0.903
normalized growth (S. cerevisiae deletion strains, locus YNL067W, strain RPL9B, active compounds read low): 0.929
normalized growth (S. cerevisiae deletion strains, locus YNL071W, strain lat1, active compounds read low): 0.934
normalized growth (S. cerevisiae deletion strains, locus YNL183C, strain NPR1, active compounds read low): 0.872
normalized growth (S. cerevisiae deletion strains, locus YNL209W, strain ssb2, active compounds read low): 0.665 (active)
normalized growth (S. cerevisiae deletion strains, locus YNL233W, strain BNI4, active compounds read low): 0.891
normalized growth (S. cerevisiae deletion strains, locus YNL248C, strain rpa49, active compounds read low): 0.917
normalized growth (S. cerevisiae deletion strains, locus YNL250W, strain rad50, active compounds read low): 1.03
normalized growth (S. cerevisiae deletion strains, locus YNL271C, strain bni1, active compounds read low): 1.01
normalized growth (S. cerevisiae deletion strains, locus YNL298W, strain CLA4, active compounds read low): 1
normalized growth (S. cerevisiae deletion strains, locus YNL307C, strain MCK1, active compounds read low): 0.999
normalized growth (S. cerevisiae deletion strains, locus YNL322C, strain KRE1 (second series), active compounds read low): 1.03
normalized growth (S. cerevisiae deletion strains, locus YNR049C, strain mso1, active compounds read low): 0.996
normalized growth (S. cerevisiae deletion strains, locus YNR052C, strain pop2, active compounds read low): 0.964
normalized growth (S. cerevisiae deletion strains, locus YOL006C, strain TOP1, active compounds read low): 0.42 (active)
normalized growth (S. cerevisiae deletion strains, locus YOL012C, strain htz1): 1.87
normalized growth (S. cerevisiae deletion strains, locus YOL147C, strain pex11, active compounds read low): 1.02
normalized growth (S. cerevisiae deletion strains, locus YOR001W, strain rrp6, active compounds read low): 0.935
normalized growth (S. cerevisiae deletion strains, locus YOR061W, strain CKA2, active compounds read low): 0.941
normalized growth (S. cerevisiae deletion strains, locus YOR069W, strain VPS5, active compounds read low): 1
normalized growth (S. cerevisiae deletion strains, locus YOR070C, strain gyp1, active compounds read low): 0.804 (active)
normalized growth (S. cerevisiae deletion strains, locus YOR080W, strain dia2, active compounds read low): 0.975
normalized growth (S. cerevisiae deletion strains, locus YOR083W, strain WHI5, active compounds read low): 0.735 (active)
normalized growth (S. cerevisiae deletion strains, locus YOR106W, strain vam3, active compounds read low): 0.393 (active)
normalized growth (S. cerevisiae deletion strains, locus YOR136W, strain idh2, active compounds read low): 1.02
normalized growth (S. cerevisiae deletion strains, locus YOR144C, strain elg1, active compounds read low): 1.01
normalized growth (S. cerevisiae deletion strains, locus YOR184W, strain ser1, active compounds read low): 1.06
normalized growth (S. cerevisiae deletion strains, locus YOR231W, strain MKK1, active compounds read low): 0.869
normalized growth (S. cerevisiae deletion strains, locus YOR265W, strain rbl2, active compounds read low): 0.974
normalized growth (S. cerevisiae deletion strains, locus YOR270C, strain vph1, active compounds read low): 0.41 (active)
normalized growth (S. cerevisiae deletion strains, locus YOR290C, strain snf2, active compounds read low): 0.818 (active)
normalized growth (S. cerevisiae deletion strains, locus YOR316C, strain cot1, active compounds read low): 1.02
normalized growth (S. cerevisiae deletion strains, locus YPL051W, strain arl3, active compounds read low): 0.76 (active)
normalized growth (S. cerevisiae deletion strains, locus YPL078C, strain atp4, active compounds read low): 0.835 (active)
normalized growth (S. cerevisiae deletion strains, locus YPL106C, strain sse1, active compounds read low): 0.802 (active)
normalized growth (S. cerevisiae deletion strains, locus YPL240C, strain hsp82, active compounds read low): 0.981
normalized growth (S. cerevisiae deletion strains, locus YPL241C, strain CIN2, active compounds read low): 1.01
normalized growth (S. cerevisiae deletion strains, locus YPL256C, strain CLN2, active compounds read low): 0.95
normalized growth (S. cerevisiae deletion strains, locus YPR119W, strain clb2, active compounds read low): 1.03
normalized growth (S. cerevisiae deletion strains, locus YPR141C, strain kar3, active compounds read low): 1.02
normalized growth (S. cerevisiae deletion strains, locus YPR163C, strain tif3, active compounds read low): 0.827 (active)
normalized growth (S. cerevisiae deletion strains, locus YPR167C, strain met16, active compounds read low): 1.01
normalized growth (S. cerevisiae deletion strains, strain wtn01, active compounds read low): 0.937
normalized growth (S. cerevisiae strains, strain wild type, active compounds read low): 0.956
